In the library only some 4.1% were active in any assay of this set; here they are far more common.
tim23-1 inh = tim23-1 yeast growth inhibition. S. cerevisiae tim23-1 growth, BacTiter-Glo luminescence, 24 h. AID 463212. inhibition, % at 20 µM. 330,000 compounds, 1.3% hits;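 active = growth inhibition of the mutant yeast at or above 50%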;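 note: temperature-sensitive mutant grown at 25 °C; plate controls were DMSO-treated mutant yeast for no effect and medium wells lacking yeast for full effect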
TIM10 inh = growth inhibitors of TIM10 yeast strain; S. cerevisiae TIM10 strain growth, BacTiter-Glo luminescence, 24 h; inhibition, % at 10 µM; 330,000 compounds, 1.4% hits; AID 463195;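 active = inhibition of 40% or more at the single tested concentration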;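 note: wild-type TIM10 isogenic control strain grown at permissive 25 °C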
NALP1 yeast inh = inhibitors of NALP1 inflammasome in yeast; 280,000 compounds, 0.61% hits; S. cerevisiae NALP1/ASC/caspase-1 growth, X-gal OD620, 72 h; inhibition, % at 10 µM; in the data active = inhibition mostly above about 24%, no sharp cut-off; inactive = mostly below about 32%
tim10-1 inh = growth inhibitors of tim10-1 mutant yeast; inhibition, % at 20 µM; 330,000 compounds, 2.2% hits; S. cerevisiae tim10-1 ts strain growth, BacTiter-Glo, 24 h; AID 463190;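 active = inhibition of at least 40%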;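 note: mutant grown at 25 °C; 0% = DMSO wells with yeast and 100% = wells holding no yeast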
NLRP3 yeast inh = inhibitors of NALP3 inflammasome in yeast | Yeast reconstituted NLRP3/ASC/caspase-1, beta-gal luminescence, 24 h | inhibition, % at 10 µM | 330,000 compounds, 0.39% hits;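 active = inhibition of 50% or more; inactive = inhibition below 50%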;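 note: plate controls were induced DMSO wells for no effect and uninduced yeast grown without galactose for full effect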
tim10-1 conf = tim10-1 yeast growth inhibition, confirmed | S. cerevisiae tim10-1 ts strain growth, BacTiter-Glo, 24 h | inhibition, % at 20 µM | shares compounds with tim10-1 inh | 7,400 compounds, 56% hits;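 active = inhibition of yeast growth at or above a set limit in either of two repeat tests at 20 µM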;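 note: tim10-1 mutant grown at permissive 25 °C to find synthetic lethal compounds; 0% = DMSO yeast wells and 100% = medium wells without yeast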
Numbers without * were called inactive.

What do the screens show for `Cc1c(Cl)c(C(F)(F)F)nn1CC(=O)NCc1ccco1`?
tim23-1 inh: -10; TIM10 inh: -1; NALP1 yeast inh: 5; tim10-1 inh: 1; NLRP3 yeast inh: 21

How did CCOC(=O)C1=C(c2ccccc2)O/C(=C(/C#N)C(F)(F)F)S1 do in these assays?
tim23-1 inh: 44; TIM10 inh: 40; NALP1 yeast inh: 29; tim10-1 inh: 47*; NLRP3 yeast inh: -4; tim10-1 conf: 39*

How did Cc1ccc(C(c2nnnn2C2CCCCC2)N2CCc3ccccc32)cc1 (stereo unspecified) do in these assays?
tim23-1 inh: 32; TIM10 inh: 24; NALP1 yeast inh: 32; tim10-1 inh: 27; NLRP3 yeast inh: -8

What do the screens show for `COc1ccc(CNC2CC(C)N(C)CC2C)cc1OC` (stereo unspecified)?
tim23-1 inh: 7; TIM10 inh: -4; NALP1 yeast inh: 0; tim10-1 inh: 8; NLRP3 yeast inh: 6

What do the screens show for `Cc1cccn2c(=O)c3cc(C(=O)NC4CCCC4)c(=N)n(CC4CCCO4)c3nc12` (stereo unspecified)?
tim23-1 inh: 3; TIM10 inh: 5; NALP1 yeast inh: 4; tim10-1 inh: -4; NLRP3 yeast inh: 0

What do the screens show for `Cc1ccc(S(=O)(=O)O/N=C2\CCCc3ccccc32)cc1`?
tim23-1 inh: 11; TIM10 inh: 11; NALP1 yeast inh: -6; tim10-1 inh: 18; NLRP3 yeast inh: 12

How did COC(=O)c1ccc(OC)c(Cn2c(=O)n(C)c(=O)c3ccccc32)c1 do in these assays?
tim23-1 inh: 7; TIM10 inh: -14; NALP1 yeast inh: -17; tim10-1 inh: 2; NLRP3 yeast inh: 10

What do the screens show for `COc1ccc(C2/C=C\CN(C(=O)c3ccc(C)cc3)CC(=O)N2Cc2ccc(F)cc2)cc1` (stereo unspecified)?
tim23-1 inh: 8; TIM10 inh: 13; NALP1 yeast inh: 2; tim10-1 inh: 40*; NLRP3 yeast inh: 14; tim10-1 conf: 21

Results for CC1SC(c2ccc(F)cc2)N(CCc2ccccc2)C1=O (stereo unspecified) ?
tim23-1 inh: 27; TIM10 inh: 0; NALP1 yeast inh: 7; tim10-1 inh: 30; NLRP3 yeast inh: 14

What do the screens show for `CCCCn1c(SCC(=O)NNC(=O)c2ccccc2)n[nH]c1=O`?
tim23-1 inh: 0; TIM10 inh: 3; tim10-1 inh: 1; NLRP3 yeast inh: 19

How did COc1ccc(/C=C2\SC(N)=NC2=O)cc1 do in these assays?
tim23-1 inh: 15; TIM10 inh: 4; NALP1 yeast inh: 13; tim10-1 inh: 10; NLRP3 yeast inh: 20

How did CCOC(=O)CS(=O)(=O)c1ccccc1 do in these assays?
tim23-1 inh: 12; TIM10 inh: 7; NALP1 yeast inh: -11; tim10-1 inh: 7; NLRP3 yeast inh: -16

How did CCCCC1C2=C(CC(C)(C)CC2=O)OC2=C1C(=O)CC(C)(C)C2 do in these assays?
tim23-1 inh: 48; TIM10 inh: 19; NALP1 yeast inh: 28; tim10-1 inh: 44*; NLRP3 yeast inh: 18; tim10-1 conf: 38*

What do the screens show for `Nc1ccc(Cl)c(-c2nc3ncccc3o2)c1`?
tim23-1 inh: -1; TIM10 inh: 8; NALP1 yeast inh: -14; tim10-1 inh: -1; NLRP3 yeast inh: 14

How did Cc1cccc(C)c1NC(=O)COC(=O)CN1C(=O)C2CCCCC2C1=O (stereo unspecified) do in these assays?
tim23-1 inh: -4; TIM10 inh: 6; tim10-1 inh: -14; NLRP3 yeast inh: 9

Results for O=C(O)c1ccc(S(=O)(=O)c2ccc(Sc3ccc(C(=O)O)c(C(=O)O)c3)cc2)cc1 ?
tim23-1 inh: 8; TIM10 inh: -1; NALP1 yeast inh: 2; tim10-1 inh: 6; NLRP3 yeast inh: 5

What do the screens show for `CN(C)CCCN(C(=O)c1ccc(C(=O)c2ccccc2)cc1)c1nc2ccc(F)cc2s1`?
tim23-1 inh: 16; TIM10 inh: 35; NALP1 yeast inh: 30; tim10-1 inh: 49*; NLRP3 yeast inh: 17; tim10-1 conf: 4

Results for COc1ccccc1/C=C\C(=O)NCC(=O)N/N=C/c1cccc(OC)c1O ?
tim23-1 inh: 10; TIM10 inh: 14; NALP1 yeast inh: 1; tim10-1 inh: 51*; NLRP3 yeast inh: 0; tim10-1 conf: -4

Results for COc1ccc(-c2sc3ccccc3c2-c2ccc(OCCN3CCCCC3)cc2)cc1 ?
tim23-1 inh: 18; TIM10 inh: -2; tim10-1 inh: -55; NLRP3 yeast inh: 11

What do the screens show for `Cc1cccc(OCC(=O)NCC(=O)N/N=C/c2cc(Br)cc(Br)c2O)c1`?
tim23-1 inh: 1; TIM10 inh: 29; NALP1 yeast inh: 24; tim10-1 inh: 21; NLRP3 yeast inh: 22

How did CCOc1ccccc1C(=O)NC(C(=O)Nc1cccc(S(N)(=O)=O)c1)C(C)C (stereo unspecified) do in these assays?
tim23-1 inh: -5; TIM10 inh: 7; NALP1 yeast inh: 10; tim10-1 inh: 5; NLRP3 yeast inh: 7

Results for c1ccc(CCNc2ncnc3ccccc23)cc1 ?
tim23-1 inh: -4; TIM10 inh: 13; NALP1 yeast inh: 12; tim10-1 inh: 2; NLRP3 yeast inh: 21

Results for CCC(=O)N1CCN(c2ccccc2NC(=O)COc2cc(C)ccc2C(C)C)CC1 ?
tim23-1 inh: 31; TIM10 inh: 11; NALP1 yeast inh: 6; tim10-1 inh: 11; NLRP3 yeast inh: 20

What do the screens show for `O=C(c1cc([N+](=O)[O-])cc([N+](=O)[O-])c1)N1CCOCC1`?
tim23-1 inh: 17; TIM10 inh: 3; NALP1 yeast inh: 24; tim10-1 inh: 12; NLRP3 yeast inh: 6

Results for O=C(CSc1nnc(-c2cccnc2)n1Cc1ccco1)c1ccc2ccccc2c1 ?
tim23-1 inh: 27; TIM10 inh: 7; NALP1 yeast inh: -9; tim10-1 inh: 45*; NLRP3 yeast inh: 14; tim10-1 conf: 13

How did CCc1ccc(-n2c(Cc3ccccc3)n[nH]c2=S)cc1 do in these assays?
tim23-1 inh: 31; TIM10 inh: 13; NALP1 yeast inh: -48; tim10-1 inh: 48*; NLRP3 yeast inh: 13; tim10-1 conf: 27

What do the screens show for `O=C1/C(=C/c2ccccc2)SC(=S)N1CC(=O)N1CCCCC1c1cccnc1` (stereo unspecified)?
tim23-1 inh: 47; TIM10 inh: 17; NALP1 yeast inh: 13; tim10-1 inh: 47*; NLRP3 yeast inh: 16; tim10-1 conf: 16

What do the screens show for `Cc1ccc(-n2c(C)cc(C(=O)Cn3nc(C(=O)O)c4ccccc4c3=O)c2C)cc1`?
tim23-1 inh: 26; TIM10 inh: 16; NALP1 yeast inh: 42; tim10-1 inh: 42*; NLRP3 yeast inh: 9; tim10-1 conf: 15

How did COc1ccc(NC(=S)NCCc2ccccc2)c(C)c1 do in these assays?
tim23-1 inh: 12; TIM10 inh: -14; NALP1 yeast inh: 4; tim10-1 inh: 19; NLRP3 yeast inh: 15

What do the screens show for `Cc1nc([N+](=O)[O-])c(Sc2nc3ccccc3[nH]2)n1Cc1ccccc1`?
tim23-1 inh: 23; TIM10 inh: 4; NALP1 yeast inh: 12; tim10-1 inh: 44*; NLRP3 yeast inh: 3; tim10-1 conf: 22
